In all, about 1,600 compounds went through this assay and about 25 (2%) were called active. About 7% were inconclusive and are not listed. The entries come from a sample that favours actives as a whole. A number with no mark means an inactive call. The call rests on the fitted dose curve; in most records, active means well fitted inhibition curve with a large enough effect; inconclusive means small, poorly fitted or top-dose-only effect, or effect the other way; inactive means no such curve, though single readings can be large or run the other way.
On the % scale 0 is the no-effect control and ±100 the full control effect; potency means the concentration at half of the fitted maximal effect.

The target in the test is Runt-related transcription factor 1 (Homo sapiens) + Core-binding factor subunit beta (Homo sapiens) (UniProt Q01196+Q13951). The experiment in a line: qHTS Assay for Compounds Blocking the Interaction Between CBF-beta and RUNX1 for the Treatment of Acute Myeloid Leukemia: Hit Validation with Orthogonal Assay. Particulars: CBFbeta-RUNX1 binding orthogonal assay, biochemical; series mostly up to 41 µM; activity change, negative = inhibition: at the top concentration. The text has this: NIH Chemical Genomics Center [NCGC]
Runt-related transcription factor 1 (Homo sapiens) + Core-binding factor subunit beta (Homo sapiens), sequence (Q01196 whole entry, looked up): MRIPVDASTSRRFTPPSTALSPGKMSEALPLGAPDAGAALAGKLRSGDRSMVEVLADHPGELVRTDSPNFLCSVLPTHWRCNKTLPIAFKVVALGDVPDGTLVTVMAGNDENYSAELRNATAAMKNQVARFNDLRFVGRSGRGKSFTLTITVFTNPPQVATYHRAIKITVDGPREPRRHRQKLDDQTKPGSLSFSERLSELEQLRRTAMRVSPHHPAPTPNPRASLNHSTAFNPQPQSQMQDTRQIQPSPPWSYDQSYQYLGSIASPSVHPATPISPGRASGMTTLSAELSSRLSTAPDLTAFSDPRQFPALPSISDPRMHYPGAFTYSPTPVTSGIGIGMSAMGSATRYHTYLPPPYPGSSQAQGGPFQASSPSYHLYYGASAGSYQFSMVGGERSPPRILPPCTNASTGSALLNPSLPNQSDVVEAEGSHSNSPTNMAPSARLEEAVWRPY
Runt-related transcription factor 1 (Homo sapiens) + Core-binding factor subunit beta (Homo sapiens), sequence (Q13951 whole entry, looked up): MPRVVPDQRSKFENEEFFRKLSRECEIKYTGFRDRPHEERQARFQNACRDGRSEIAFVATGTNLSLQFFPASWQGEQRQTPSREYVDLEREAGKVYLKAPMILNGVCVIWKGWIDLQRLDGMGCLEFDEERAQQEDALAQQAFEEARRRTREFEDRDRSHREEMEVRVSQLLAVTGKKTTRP
NIH Molecular Libraries Probe Production centers Network [MLPCN]
Assay Submitter (PI): Paul Liu
Core Binding Factor (CBF) abnormalities are associated with 20-25% of all acute myeloid leukemias (AML), of which 5-10% are further sub classified as acute myelomonocytic leukemia with eosinophilia, also known as M4Eo in the FAB classification scheme. This subtype of leukemia is usually associated with chromosome 16 inversion (p13:q22). Chromosome 16 inversion results in formation of the fusion oncogene CBFB-MYH11, which encodes the fusion protein CBF-beta-SMMHC.
It has been hypothesized that the interference of CBF-beta and RUNX1 binding could have therapeutic implications for patients with CBF mediated leukemias. We developed a CBF-beta and RUNX1 binding assay in AlphaScreenTM format and optimized it for high throughput screening to search for inhibitors. The goal of this project is to screen MLPCN's compound collection (MLSMR) for identifying the inhibitors of the interaction between CBF-beta and RUNX1 proteins as research probes. If these probes work well in the animal models, the ultimate goal of this project is to development a new drug treatment for this disease.
This assay can not be used to assess how apparent inhibitors interfere with protein binding, and whether inhibitors specifically bind to either protein. Disruption of this protein-protein interaction, through any mechanism, is the intended target activity.
The present data set was run to confirm the activity of hits from the primary screen using an orthogonal assay technology for measuring protein-protein interaction disruption.
A TR-FRET (time resolved fluorescence resonance energy transfer) assay was performed using the same assay buffer, protein concentrations and incubation times as described previously in the AlphaScreen assay, except that terbium (Tb+) labeled anti-his-antibody and XL665 linked streptavidin were used to capture the binding signal. The Tb+ labeled anti-his-antibody captures His(6)-CBF and XL665 linked streptavidin binds to biotin-RUNX1. The binding of RUNX1 to CBFbrings Tb+ and XL665 to proximity resulting in a TR-FRET signal. Briefly, in a white 384-well plate, 10 µl/well of mixture of biotin-RUNX1 and His(6)-CBFwere incubated with 10 µl/well buffer (positive control) or 10 µl/well compounds (negative control) for 20 min followed by an addition of 10 µl/well of Tb+ labeled anti-his(6)-antibody and XL665 linked streptavidin. After 90 min of incubation in the dark, the assay plate was measured in the Envision plate reader using TR-FRET detection mode. For the 1536-well plate format, 3 µl/well mixture of biotin-RUNX1 and His(6)-CBF (30 nM per protein) was incubated with 23 nl/well compound (dissolved in 100% DMSO) or the equivalent DMSO concentration (positive control) for 30 min followed by the addition of 1 µl/well of 0.44 ng Tb+ labeled anti-his(6)-antibody and 5 nM streptavodin-XL665. After 90 min of incubation, the assay plate was measured in the Envision plate reader.
The TR-FRET assay for detecting interaction between HIV-I Tat and […] was similarly performed with the recombinant full-length HIV-I Tat CLADE B and HIV-I Tat Biotin conjugated proteins supplied by Diatheva (Fano, Italy). Briefly, the His-CBF and Biotin-RUNX1 complex at a working concentration of 83.3 nM per protein were pre-incubated in assay buffer for 10 minutes on ice. Then HIV-I Tat or unlabeled CBF were added to reach final concentrations (Supplementary Figure 4b) and incubated for 5 minutes. Finally anti-His antibody and streptavidin-XL665 at a final concentration of 2.2 ng and 5 nM, respectively, were added to the plate, which was incubated for 1 hr prior to reading on the PerkinElmer Envision plate reader.
Keywords: MLSMR, MLPCN, NIH Roadmap, qHTS, NCGC, Core binding factor, CBF, CBF-beta, Acute myeloid leukemia
(Quantitative high-throughput screening tests each substance at several concentrations.)
For `CN(C)c1cc(-c2ccc([N+](=O)[O-])cc2)oc(=O)c1Cl`, the “activity change, negative = inhibition” value is 7.12%.

As to `COc1ccc(NC(=O)Nc2nc3ccccc3s2)cc1`, the “activity change, negative = inhibition” value was -7.1%.

Regarding `COc1cccc2c1NC(C(=O)O)C1CC=CC21` (stereo not drawn), the Potency was 7.94 µM (active).

For `Cc1ccc(-n2ncc(-c3nn[nH]n3)c2N)cc1`, the “activity change, negative = inhibition” value was 4.84%.

Regarding `Cc1ccc(OCC(=O)N(Cc2ccc(N(C)C)cc2)C2CCS(=O)(=O)C2)cc1C` (stereo not drawn), the “activity change, negative = inhibition” value is 10.2%.

For the compound `C=CCNC(=S)NCC`, the “activity change, negative = inhibition” value is -15.6%.

Take `OCCNc1nc2ccccc2nc1NCCO`: the “activity change, negative = inhibition” value was 0.991%.

Turning to `N/C(CC1CC1(Cl)Cl)=N\OC(=O)c1ccccc1` (stereo not drawn), the “activity change, negative = inhibition” value was 1.08%.

`CCN(CC)c1ncc(C#N)c(N)n1`: the “activity change, negative = inhibition” value was -7.89%.

Consider `COc1cscc1C(=O)O`, for which the “activity change, negative = inhibition” value was 0.991%.

With `COCCn1c(-c2ccc(Br)cc2)nc2oc3cc(OC)ccc3c(=O)c2c1=O`, the “activity change, negative = inhibition” value is 13.3%.

As to `Cc1c(-c2ccccc2)[n+](=O)c(-c2ccc(Br)cc2)c(C)n1[O-]`, the “activity change, negative = inhibition” value is 26.5%.

For `COc1ccc(/C=C/C(=O)Oc2cc(O)cc(O)c2)cc1`, the “activity change, negative = inhibition” value was 3.35%.

Consider `S=c1[nH]nc([C@@H]2C[C@H]2c2ccccc2)n1-c1ccccc1Cl`, for which the “activity change, negative = inhibition” value is -7.38%.

`CC1CCC2(CC1)NC(=S)N(C(C)(C)C)N2` (stereo not drawn): the “activity change, negative = inhibition” value was -0.587%.

Take `Cc1cc(NC(=O)CSc2nc3ccccc3[nH]2)n(-c2ccccc2)n1`: the “activity change, negative = inhibition” value was 1.11%.

Regarding `COc1ccc(OS(=O)(=O)c2c(C)noc2C)cc1`, the “activity change, negative = inhibition” value is 14.1%.

Consider `CCc1nc2ccccc2nc1N1CCN(S(=O)(=O)c2ccc(Cl)cc2)CC1`, for which the “activity change, negative = inhibition” value was 0.844%.

On to `COc1ccccc1OCc1ccc(C(=O)NN)o1`, for which the “activity change, negative = inhibition” value is 0.502%.

Consider `O=C(Nc1ccc(Cl)cc1)N1CCCC(Cn2cccc2)C1` (stereo not drawn), for which the “activity change, negative = inhibition” value is -9.6%.

Regarding `CCCCCc1ccc(S(=O)(=O)Nc2cc(C)ccn2)cc1`, the “activity change, negative = inhibition” value was -8.73%.

Regarding `CCC(C)c1ccc(OCc2ccc(C(=O)OC)o2)cc1` (stereo not drawn), the “activity change, negative = inhibition” value was 5.36%.

For `CN1c2ccccc2C(=O)/C(=C\Nc2ccc(F)cc2)S1(=O)=O`, the “activity change, negative = inhibition” value is 3.72%.

For `O=C(N/N=C/C(Br)=C/c1ccccc1)C(O)c1ccccc1` (stereo not drawn), the “activity change, negative = inhibition” value was 8.96%.

As to `O=[N+]([O-])c1cccnc1Oc1ccc(F)cc1`, the “activity change, negative = inhibition” value was 22.6%.

With `Nc1nc(NCc2ccco2)nc(NCCO)c1[N+](=O)[O-]`, the “activity change, negative = inhibition” value is 6.69%.

In the case of `CC(C)(C)c1ccc(C(=O)Cn2nc(C(=O)O)c3ccccc3c2=O)cc1`, the “activity change, negative = inhibition” value is 3.83%.

Turning to `Cc1nc2ccccc2nc1N1CCCC1`, the “activity change, negative = inhibition” value was 17.1%.

Regarding `CC(=O)Oc1ccc(C(=O)Nc2cccc(-c3nnc(-c4ccco4)o3)c2)cc1`, the “activity change, negative = inhibition” value was -5.88%.

For `NC(Cc1ccc(O)c(O)c1)C(=O)O` (stereo not drawn), the Potency was 0.891 µM (active).

On to `CC(C)(C)C(=O)Nc1ccccc1C(=O)NCc1cccnc1`, for which the “activity change, negative = inhibition” value is 7.35%.

With `COc1ccccc1N1C(=O)[C@@H]2[C@H](C1=O)[C@H](C(=O)c1ccc(OC(C)=O)cc1)N1N=CC=C[C@@H]21`, the “activity change, negative = inhibition” value is 21.1%.

With `O=C(/C=C/c1ccc(O)c(O)c1)c1ccccc1O`, the “activity change, negative = inhibition” value is 15.8%.

Take `COc1cc(/C=N/n2nnnc2N)cc(OC)c1OC`: the “activity change, negative = inhibition” value is 6.57%.

For the compound `COC(=O)[C@@H](NC(=O)NC1CCCCC1C)C(C)C` (stereo partly drawn), the “activity change, negative = inhibition” value was 4.32%.

`Cc1nc2c(c(=O)c3ccccc3n2C)c(=O)n1-c1ccccc1`: the “activity change, negative = inhibition” value was 1.95%.

Consider `CC(=O)COc1nc2c(c(-c3ccco3)c1C#N)CCc1ccccc1-2`, for which the “activity change, negative = inhibition” value is 8.75%.

For `COCc1cc(=O)n2[nH]c(C(C)(C)C)cc2n1`, the “activity change, negative = inhibition” value was -2.01%.

For the compound `O=C1CC(N2CCN(S(=O)(=O)c3ccccc3)CC2)C(=O)N1c1ccccc1` (stereo not drawn), the “activity change, negative = inhibition” value was 3.16%.

For the compound `CC(=O)Oc1cc2c3c(c1)/C(=C1/SC(=S)NC1=O)C(=O)N3C(C)(C)C=C2C`, the “activity change, negative = inhibition” value was 14.8%.

As to `COC(=O)/C(=C\Nc1ccc(Oc2ccc(F)cc2F)nc1)NC(=O)c1ccccc1`, the “activity change, negative = inhibition” value was 8.42%.

`CC(C)Cn1nc(NC(=O)c2cccs2)c2cc3ccccc3nc21`: the “activity change, negative = inhibition” value was 20.5%.

As for `Cc1onc(-c2ccccc2)c1C(=O)NC(=S)NNC(=O)c1ccco1`, the “activity change, negative = inhibition” value is -16.1%.

For `COc1ccc(/C=N/NC(=O)c2ccc(Br)cc2)cc1CN1CCOCC1`, the “activity change, negative = inhibition” value was 15.4%.

Take `CN(C(=O)C(Cl)Cl)C1CC2C=CC1C2` (stereo not drawn): the “activity change, negative = inhibition” value is 8.58%.

Take `CCOC(=O)C1=C(C)N(CC(C)C)C(=O)/C1=C\c1cccs1`: the “activity change, negative = inhibition” value is 14.3%.

For `CC(/C=N/n1c(-c2ccccn2)n[nH]c1=S)=C\c1ccccc1`, the “activity change, negative = inhibition” value was -4.6%.

For the compound `Cn1ncc2c(c(SCc3ccc(Cl)cc3Cl)nn2C)c1=O`, the “activity change, negative = inhibition” value was 16.1%.

`CC(=O)Nc1cccc(OCCCNC(=O)c2cccc3ccccc23)c1`: the “activity change, negative = inhibition” value is 6.23%.

On to `COc1ccc(C(=O)CN2CCN(c3cc(C)nc4ccccc34)CC2)cc1`, for which the “activity change, negative = inhibition” value was -6.56%.

Regarding `O=C1COc2cccnc2N1`, the “activity change, negative = inhibition” value is -2.97%.

For `CCN(CC)c1ccc(/C=N/N2CCN(Cc3ccccc3Cl)CC2)c(O)c1`, the “activity change, negative = inhibition” value is 3.34%.

As for `NC(=O)c1ccc(NC(=O)COC(=O)/C=C/c2ccc3c(c2)OCO3)cc1`, the “activity change, negative = inhibition” value is 21.1%.

As for `O=C(NN1C(=O)C2CCCCC2C1=O)c1ccco1` (stereo not drawn), the “activity change, negative = inhibition” value is -0.159%.

With `O=C(O)c1cc(O)c2c(c1)[C@H]([C@H]1c3cc(C(=O)O)cc(O)c3C(=O)c3c(O[C@@H]4OC(CO)C(O)C(O)C4O)cccc31)c1cccc(O[C@@H]3OC(CO)C(O)C(O)C3O)c1C2=O` (stereo partly drawn), the Potency is 2.51 µM (active).

Regarding `COc1cc(/C=C/c2nc3ccc([N+](=O)[O-])cc3s2)ccc1OCC(=O)O`, the “activity change, negative = inhibition” value was 18.5%.

`Cc1ccc(N/N=C(\C#N)C(=N)N2CCCCC2)cc1`: the “activity change, negative = inhibition” value is 59.2%.

Turning to `CCCNC(=S)Nc1ccccc1`, the “activity change, negative = inhibition” value was 1.82%.
